We go through ten molecules from PubChem BioAssay (NCI).

A short description of assay [1]: NCI Yeast Anticancer Drug Screen. Data for the rad50 strain (AID 155).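 Further: 0% = growth of vehicle-only cultures of the same strain.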 To be noted: S. cerevisiae rad50 strain growth inhibition, hits give high values. In outline: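 Genetically altered yeast (DNA repair pathway); compound treatment; growth inhibition vs vehicle ctrl.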
The nature of assay [2]: NCI Yeast Anticancer Drug Screen. Data for the mec2-1 strain (AID 157). To be noted: S. cerevisiae mec2-1 strain, hits give high values. In outline: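 Strain: mec2-1 (DNA repair/cell cycle alteration). Compound exposure, then growth measured; inhibition expressed relative to vehicle.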
The nature of assay [3]: NCI Yeast Anticancer Drug Screen. Data for the sgs1 mgt1 strain (AID 161).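 Further: 0% = growth of cultures given vehicle only.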 To be noted: S. cerevisiae sgs1 mgt1 strain, hits give high values. In short, it runs like this: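 Inhibition of yeast growth, normalised to vehicle-treated controls, is reported for a strain bearing genetic alterations in DNA damage repair.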
Assay [4] can be described thus: NCI Yeast Anticancer Drug Screen. Data for the cln2 rad14 strain (AID 165).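 Further: 0% = growth equal to vehicle treated cultures.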 To be noted: S. cerevisiae cln2 rad14 strain, hits give high values. In short, it runs like this: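 Compounds are applied to the cln2 rad14 yeast strain, and growth is then compared with that of vehicle-treated cultures to give inhibition.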
A short description of assay [5]: NCI Yeast Anticancer Drug Screen. Data for the bub3 strain (AID 167). To be noted: S. cerevisiae bub3 mutant strain, hits give high values. In outline: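 Yeast carrying a defined mutation is treated with each compound, and growth is compared with that of vehicle-exposed cells to give inhibition.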
The nature of assay [6]: NCI Yeast Anticancer Drug Screen. Data for the mlh1 rad18 strain (AID 175). To be noted: S. cerevisiae mlh1 rad18 strain growth inhibition, hits give high values. In short, it runs like this: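 Read-out is yeast growth inhibition, calculated against vehicle-only controls. The compound was applied to a strain engineered with DNA damage repair alterations.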
[7] abbreviates: at 5.0 µM (retest, dose inferred, filed as 0.5).
[8] abbreviates: at 50.0 µM (retest, dose inferred, filed as 5.0).

About 79,000 compounds went through this panel and 15% of them were active in at least one assay; those are over-represented in the sample as a whole. Unmarked numbers belong to inactive results. Calls of active or inactive are those of the source. No stated cut-off is given here; in the data, active means growth inhibition above about 70%; inactive means the rest.

Regarding `OCCCC(Sc1ccccc1)c1ccccc1` (stereo not given), the growth inhibition is -1% in assay [1] (setting [7]); 25% in assay [1] (setting [8]); 46.4% in assay [1] (at 50.0 µM); -18% in assay [2] (setting [7]); 13% in assay [2] (setting [8]); 78.5% (active) in assay [2] (at 50.0 µM). Also, the growth inhibition in assay [3] (setting [7]) is -15%; in assay [3] (setting [8]), 23%; in assay [3] (at 50.0 µM) it was 67.2%; in assay [4] (setting [7]) it was -1%; in assay [4] (setting [8]), -1%; in assay [4] (at 50.0 µM) it was 40.2%. Further, the growth inhibition in assay [5] (setting [7]) is -4%; in assay [5] (setting [8]), 3%; in assay [5] (at 50.0 µM), -0.25%; in assay [6] (setting [7]), 28%; in assay [6] (setting [8]), 23%; in assay [6] (at 50.0 µM), 52.2%.

Consider `O=S1(=O)C(C(O)(c2ccccc2)c2ccccc2)CCCN1c1ccccc1` (stereo not given), for which the growth inhibition in assay [1] (setting [7]) is 4%; in assay [1] (setting [8]), 32%; in assay [1] (at 50.0 µM), 76.5% (active); in assay [2] (setting [7]), -8%; in assay [2] (setting [8]), 0%; in assay [2] (at 50.0 µM), 31.4%. In addition, the growth inhibition is -1% in assay [3] (setting [7]); 16% in assay [3] (setting [8]); 70.5% (active) in assay [3] (at 50.0 µM); 1% in assay [4] (setting [7]); -19% in assay [4] (setting [8]); 12.2% in assay [4] (at 50.0 µM). Further, the growth inhibition is 0% in assay [5] (setting [7]); 3% in assay [5] (setting [8]); 21.4% in assay [5] (at 50.0 µM); -2% in assay [6] (setting [7]); -87% in assay [6] (setting [8]); 25.4% in assay [6] (at 50.0 µM).

`CCOC(=O)C1C(c2cccc(OC)c2O)c2cc3c(cc2OC1(C)N1CCCC1)OCO3` (stereo not given): the growth inhibition is -3% in assay [1] (setting [7]); 21% in assay [1] (setting [8]); 31.2% in assay [1] (at 50.0 µM); 1% in assay [2] (setting [7]); 15% in assay [2] (setting [8]); 16.4% in assay [2] (at 50.0 µM). Moreover, the growth inhibition in assay [3] (setting [7]) is -2%; in assay [3] (setting [8]), 39%; in assay [3] (at 50.0 µM), 34.5%; in assay [4] (setting [7]), -5%; in assay [4] (setting [8]), -4%; in assay [4] (at 50.0 µM), 2.55%. Also, the growth inhibition in assay [5] (setting [7]) is 1%; in assay [5] (setting [8]), 25%; in assay [5] (at 50.0 µM), 24.9%; in assay [6] (setting [7]) it was -4%; in assay [6] (setting [8]), 27%; in assay [6] (at 50.0 µM) it was 50.5%.

For `Cc1ccc(/C=N/NC(N)=S)cc1C`, the growth inhibition in assay [1] (setting [7]) is -6%; in assay [1] (setting [8]), 18%; in assay [1] (at 50.0 µM), 45.1%; in assay [2] (setting [7]), -4%; in assay [2] (setting [8]), 3%; in assay [2] (at 50.0 µM), 10.8%. For the same molecule, the growth inhibition in assay [3] (setting [7]) is -5%; in assay [3] (setting [8]), 9%; in assay [3] (at 50.0 µM), 61.7%; in assay [4] (setting [7]), -12%; in assay [4] (setting [8]), -13%; in assay [4] (at 50.0 µM), -11.1%. Moreover, the growth inhibition in assay [5] (setting [7]) was -4%; in assay [5] (setting [8]), -2%; in assay [5] (at 50.0 µM) it was 34.8%; in assay [6] (setting [7]), -6%; in assay [6] (setting [8]) it was 7%; in assay [6] (at 50.0 µM), 65.6%.

For `CCCCCCCCCCCCCCCCOS(=O)(=O)O`, the growth inhibition is 24% in assay [1] (setting [7]); 99% (active) in assay [1] (setting [8]); 98% (active) in assay [1] (at 50.0 µM); 13% in assay [2] (setting [7]); 100% (active) in assay [2] (setting [8]); 98.5% (active) in assay [2] (at 50.0 µM). Besides, the growth inhibition in assay [3] (setting [7]) is 49%; in assay [3] (setting [8]) it was 100% (active); in assay [3] (at 50.0 µM), 98.8% (active); in assay [4] (setting [7]) it was 5%; in assay [4] (setting [8]), 99% (active); in assay [4] (at 50.0 µM), 97.7% (active). Also, the growth inhibition in assay [5] (setting [7]) was 20%; in assay [5] (setting [8]), 100% (active); in assay [5] (at 50.0 µM), 98.8% (active); in assay [6] (setting [7]), 42%; in assay [6] (setting [8]), 100% (active); in assay [6] (at 50.0 µM), 99% (active).

For `COc1cc(OC)c(OC)cc1/C=C\c1nccc2ccccc12`, the growth inhibition was 1% in assay [1] (setting [7]); 51% in assay [1] (setting [8]); 92.9% (active) in assay [1] (at 50.0 µM); -3% in assay [2] (setting [7]); 12% in assay [2] (setting [8]); 92.5% (active) in assay [2] (at 50.0 µM). Also, the growth inhibition in assay [3] (setting [7]) was -4%; in assay [3] (setting [8]), 23%; in assay [3] (at 50.0 µM), 93.7% (active); in assay [4] (setting [7]), 4%; in assay [4] (setting [8]) it was 0%; in assay [4] (at 50.0 µM), 65.4%. The growth inhibition in assay [5] (setting [7]) is -6%; in assay [5] (setting [8]), -6%; in assay [5] (at 50.0 µM) it was 91.3% (active); in assay [6] (setting [7]) it was -3%; in assay [6] (setting [8]) it was 12%; in assay [6] (at 50.0 µM) it was 94.2% (active).

Regarding `Nc1ccc(N=Nc2ccccc2)c2ccccc12`, the growth inhibition is 9% in assay [1] (setting [7]); 96% (active) in assay [1] (setting [8]); 97.8% (active) in assay [1] (at 50.0 µM); 0% in assay [2] (setting [7]); 98% (active) in assay [2] (setting [8]); 99% (active) in assay [2] (at 50.0 µM). In addition, the growth inhibition in assay [3] (setting [7]) is 3%; in assay [3] (setting [8]), 98% (active); in assay [3] (at 50.0 µM), 98.5% (active); in assay [4] (setting [7]), 0%; in assay [4] (setting [8]), 97% (active); in assay [4] (at 50.0 µM), 98.5% (active). The growth inhibition in assay [5] (setting [7]) is 2%; in assay [5] (setting [8]) it was 99% (active); in assay [5] (at 50.0 µM) it was 98.3% (active); in assay [6] (setting [7]), 4%; in assay [6] (setting [8]), 98% (active); in assay [6] (at 50.0 µM) it was 97.6% (active).

`COC12C=CC(CC1)c1c2c(O)c2ccncc2c1O` (stereo not given): the growth inhibition in assay [1] (setting [7]) was 9%; in assay [1] (setting [8]), 89% (active); in assay [1] (at 50.0 µM), 58.1%; in assay [2] (setting [7]), -3%; in assay [2] (setting [8]), 81% (active); in assay [2] (at 50.0 µM), 56.7%. For the same molecule, the growth inhibition in assay [3] (setting [7]) is 4%; in assay [3] (setting [8]), 87% (active); in assay [3] (at 50.0 µM), 70%; in assay [4] (setting [7]), -3%; in assay [4] (setting [8]), 68%; in assay [4] (at 50.0 µM) it was 55.9%. In addition, the growth inhibition was 18% in assay [5] (setting [7]); 95% (active) in assay [5] (setting [8]); 59.8% in assay [5] (at 50.0 µM); -3% in assay [6] (setting [7]); 86% (active) in assay [6] (setting [8]); 64.8% in assay [6] (at 50.0 µM).

For the molecule `S=C=NCCCCCCN=C=S`, the growth inhibition in assay [1] (setting [7]) is 36%; in assay [1] (setting [8]), 99% (active); in assay [1] (at 50.0 µM), 99.6% (active); in assay [2] (setting [7]) it was 41%; in assay [2] (setting [8]) it was 99% (active); in assay [2] (at 50.0 µM), 99.5% (active). Also, the growth inhibition in assay [3] (setting [7]) is 59%; in assay [3] (setting [8]), 99% (active); in assay [3] (at 50.0 µM), 99.3% (active); in assay [4] (setting [7]), 21%; in assay [4] (setting [8]), 99% (active); in assay [4] (at 50.0 µM), 99.3% (active). The growth inhibition in assay [5] (setting [7]) is 58%; in assay [5] (setting [8]), 99% (active); in assay [5] (at 50.0 µM) it was 99.3% (active); in assay [6] (setting [7]), 79% (active); in assay [6] (setting [8]), 99% (active); in assay [6] (at 50.0 µM), 99.2% (active).

Turning to `CC(C)c1ccc(C(=O)C2CC2)cc1`, the growth inhibition in assay [1] (setting [7]) is -23%; in assay [1] (setting [8]), 0%; in assay [1] (at 50.0 µM), 34.6%; in assay [2] (setting [7]) it was -10%; in assay [2] (setting [8]), -27%; in assay [2] (at 50.0 µM) it was 42.9%. For the same molecule, the growth inhibition was -12% in assay [3] (setting [7]); -14% in assay [3] (setting [8]); 50.6% in assay [3] (at 50.0 µM); 9% in assay [4] (setting [7]); 24% in assay [4] (setting [8]); 40.5% in assay [4] (at 50.0 µM). Besides, the growth inhibition is -29% in assay [5] (setting [7]); -20% in assay [5] (setting [8]); 65.3% in assay [5] (at 50.0 µM); -22% in assay [6] (setting [7]); -18% in assay [6] (setting [8]); 21% in assay [6] (at 50.0 µM).
